Assay results published in the supplement of paper PMC11732987, “Enantioselective OTUD7B fragment discovery through chemoproteomics screening and high-throughput optimisation” (Communications Chemistry, 2025).
A number with no mark means an inactive call.

What was measured:
Assay in all cases: log2 ratio of Biotin-Ahx-Ub-VS probe labelling (fragment/DMSO); higher = less target engagement (more negative = stronger competition), active = hit call of the paper (q ≤ 0.05, log2 ratio ≤ -1)
Settings in all cases: compound concentration: 200 uM; treatment time: 3 h
[1] = biological target: T1, USP19 (UniProt O94966)
T1 sequence (whole entry): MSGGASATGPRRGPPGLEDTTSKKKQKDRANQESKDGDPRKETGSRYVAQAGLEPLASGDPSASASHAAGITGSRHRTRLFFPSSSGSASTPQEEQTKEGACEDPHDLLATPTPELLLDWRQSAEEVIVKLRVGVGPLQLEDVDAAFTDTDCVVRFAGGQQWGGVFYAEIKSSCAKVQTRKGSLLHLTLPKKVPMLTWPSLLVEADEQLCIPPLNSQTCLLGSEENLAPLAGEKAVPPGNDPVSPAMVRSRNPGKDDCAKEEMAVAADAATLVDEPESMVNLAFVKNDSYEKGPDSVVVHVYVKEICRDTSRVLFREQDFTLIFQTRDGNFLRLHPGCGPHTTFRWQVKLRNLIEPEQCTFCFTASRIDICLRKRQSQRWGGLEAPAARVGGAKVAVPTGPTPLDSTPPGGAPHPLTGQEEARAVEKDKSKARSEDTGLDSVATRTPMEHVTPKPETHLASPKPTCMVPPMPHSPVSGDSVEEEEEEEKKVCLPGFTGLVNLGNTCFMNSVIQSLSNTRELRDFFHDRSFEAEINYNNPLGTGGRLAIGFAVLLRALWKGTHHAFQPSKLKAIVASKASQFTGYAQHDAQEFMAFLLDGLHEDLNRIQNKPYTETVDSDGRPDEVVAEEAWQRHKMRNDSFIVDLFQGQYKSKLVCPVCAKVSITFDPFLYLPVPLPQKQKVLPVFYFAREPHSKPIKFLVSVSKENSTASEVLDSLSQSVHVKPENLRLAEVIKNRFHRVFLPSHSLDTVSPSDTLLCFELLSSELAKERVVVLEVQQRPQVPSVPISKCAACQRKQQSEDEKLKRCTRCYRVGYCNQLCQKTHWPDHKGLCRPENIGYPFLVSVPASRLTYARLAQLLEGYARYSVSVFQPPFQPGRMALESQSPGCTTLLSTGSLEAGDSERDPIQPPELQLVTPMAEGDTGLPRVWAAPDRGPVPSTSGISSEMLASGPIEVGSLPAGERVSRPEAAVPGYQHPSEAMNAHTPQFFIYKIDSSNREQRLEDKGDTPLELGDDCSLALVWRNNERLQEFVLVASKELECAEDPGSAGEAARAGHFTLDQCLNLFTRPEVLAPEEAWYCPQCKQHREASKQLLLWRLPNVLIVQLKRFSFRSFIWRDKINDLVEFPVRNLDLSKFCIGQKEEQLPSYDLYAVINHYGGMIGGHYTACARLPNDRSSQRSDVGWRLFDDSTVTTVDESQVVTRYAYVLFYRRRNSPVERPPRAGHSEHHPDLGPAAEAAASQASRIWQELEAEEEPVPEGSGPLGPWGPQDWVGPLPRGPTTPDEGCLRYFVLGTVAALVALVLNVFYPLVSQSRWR
Outline: (§1)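 Labelling with Biotin-Ahx-Ub-VS (0.5 µM final, 1 h) followed a 3 h triplicate treatment of HEK293T lysate (495 µg per sample, Tris/CHAPS/IGEPAL buffer with protease inhibitors) with fragment at 200 µM or vehicle. Labelled DUBs were NeutrAvidin-enriched, digested with LysC and trypsin, and run by diaPASEF LC-MS/MS. The values, average log2 fragment/vehicle ratios by unpaired t-test, come from global-median-normalised Spectronaut label-free quantities. Proteins with ≥2 unique peptides were used.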

[2] = biological target: USP24 (UniProt Q9UPU5)
USP24, sequence (Q9UPU5 whole entry): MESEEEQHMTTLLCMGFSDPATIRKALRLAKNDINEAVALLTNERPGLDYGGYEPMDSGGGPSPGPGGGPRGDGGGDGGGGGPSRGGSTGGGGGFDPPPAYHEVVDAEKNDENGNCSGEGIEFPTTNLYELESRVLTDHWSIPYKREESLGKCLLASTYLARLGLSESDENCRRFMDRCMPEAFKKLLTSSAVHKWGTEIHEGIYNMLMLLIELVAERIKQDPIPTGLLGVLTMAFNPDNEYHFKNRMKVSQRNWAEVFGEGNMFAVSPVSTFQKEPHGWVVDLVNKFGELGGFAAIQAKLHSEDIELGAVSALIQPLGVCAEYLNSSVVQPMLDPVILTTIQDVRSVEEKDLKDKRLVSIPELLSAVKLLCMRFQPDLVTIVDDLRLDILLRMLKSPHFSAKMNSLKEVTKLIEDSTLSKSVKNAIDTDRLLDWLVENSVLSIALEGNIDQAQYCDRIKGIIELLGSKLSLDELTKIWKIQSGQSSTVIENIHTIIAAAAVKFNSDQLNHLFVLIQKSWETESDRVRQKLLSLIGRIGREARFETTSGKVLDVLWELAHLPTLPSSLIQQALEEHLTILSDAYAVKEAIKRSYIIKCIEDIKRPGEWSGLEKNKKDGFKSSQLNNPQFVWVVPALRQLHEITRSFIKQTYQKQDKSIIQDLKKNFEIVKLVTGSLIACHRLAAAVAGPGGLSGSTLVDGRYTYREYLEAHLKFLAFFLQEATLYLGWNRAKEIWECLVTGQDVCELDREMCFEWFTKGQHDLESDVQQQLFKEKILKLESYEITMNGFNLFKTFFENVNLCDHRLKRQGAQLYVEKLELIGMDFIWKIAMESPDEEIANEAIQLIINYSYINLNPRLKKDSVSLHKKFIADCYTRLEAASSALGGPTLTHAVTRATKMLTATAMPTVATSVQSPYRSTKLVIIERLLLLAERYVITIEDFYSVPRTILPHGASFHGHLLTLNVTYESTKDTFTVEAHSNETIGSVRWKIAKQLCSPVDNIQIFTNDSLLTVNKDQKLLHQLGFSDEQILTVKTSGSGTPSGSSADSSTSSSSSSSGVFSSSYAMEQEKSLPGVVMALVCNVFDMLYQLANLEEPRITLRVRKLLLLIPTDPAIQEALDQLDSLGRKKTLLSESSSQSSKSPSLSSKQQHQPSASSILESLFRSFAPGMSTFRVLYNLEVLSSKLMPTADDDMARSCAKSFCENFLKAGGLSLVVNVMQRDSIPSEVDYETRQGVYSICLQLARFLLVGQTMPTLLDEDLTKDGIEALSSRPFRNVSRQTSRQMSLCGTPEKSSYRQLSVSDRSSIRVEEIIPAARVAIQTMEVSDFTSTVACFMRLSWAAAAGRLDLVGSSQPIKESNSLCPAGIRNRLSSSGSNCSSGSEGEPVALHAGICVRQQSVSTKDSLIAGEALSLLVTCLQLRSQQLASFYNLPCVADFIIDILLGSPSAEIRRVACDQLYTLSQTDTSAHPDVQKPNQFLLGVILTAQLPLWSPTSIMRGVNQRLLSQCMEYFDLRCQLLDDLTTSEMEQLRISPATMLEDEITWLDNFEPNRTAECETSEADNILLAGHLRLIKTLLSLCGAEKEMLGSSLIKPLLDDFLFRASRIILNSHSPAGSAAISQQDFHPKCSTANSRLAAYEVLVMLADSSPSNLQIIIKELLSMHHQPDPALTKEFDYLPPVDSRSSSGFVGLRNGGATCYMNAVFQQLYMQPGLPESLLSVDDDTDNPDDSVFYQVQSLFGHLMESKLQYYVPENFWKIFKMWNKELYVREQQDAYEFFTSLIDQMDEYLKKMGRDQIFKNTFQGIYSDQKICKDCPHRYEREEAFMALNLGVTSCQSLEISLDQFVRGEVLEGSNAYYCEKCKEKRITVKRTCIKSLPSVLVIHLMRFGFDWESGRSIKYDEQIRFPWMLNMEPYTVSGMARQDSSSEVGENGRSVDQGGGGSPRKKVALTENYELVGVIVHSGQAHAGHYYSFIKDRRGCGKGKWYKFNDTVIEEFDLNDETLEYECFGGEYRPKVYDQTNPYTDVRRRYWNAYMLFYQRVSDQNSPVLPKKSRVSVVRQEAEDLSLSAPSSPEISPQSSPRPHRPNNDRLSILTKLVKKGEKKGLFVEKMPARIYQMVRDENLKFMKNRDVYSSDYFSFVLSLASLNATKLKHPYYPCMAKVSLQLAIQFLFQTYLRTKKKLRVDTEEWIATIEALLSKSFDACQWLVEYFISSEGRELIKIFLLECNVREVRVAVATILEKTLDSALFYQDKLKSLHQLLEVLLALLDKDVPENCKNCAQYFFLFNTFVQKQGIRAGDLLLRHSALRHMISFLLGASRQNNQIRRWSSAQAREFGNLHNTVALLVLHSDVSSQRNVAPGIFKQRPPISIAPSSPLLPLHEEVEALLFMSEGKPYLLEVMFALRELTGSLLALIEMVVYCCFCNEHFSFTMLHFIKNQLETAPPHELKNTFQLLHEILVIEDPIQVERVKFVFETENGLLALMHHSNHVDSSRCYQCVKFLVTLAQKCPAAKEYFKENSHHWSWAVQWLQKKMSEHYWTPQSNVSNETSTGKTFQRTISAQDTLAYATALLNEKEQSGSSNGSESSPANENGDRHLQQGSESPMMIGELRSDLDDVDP
Outline: as §1

[3] = biological target: T2, USP25 (UniProt Q9UHP3)
T2 sequence (whole entry): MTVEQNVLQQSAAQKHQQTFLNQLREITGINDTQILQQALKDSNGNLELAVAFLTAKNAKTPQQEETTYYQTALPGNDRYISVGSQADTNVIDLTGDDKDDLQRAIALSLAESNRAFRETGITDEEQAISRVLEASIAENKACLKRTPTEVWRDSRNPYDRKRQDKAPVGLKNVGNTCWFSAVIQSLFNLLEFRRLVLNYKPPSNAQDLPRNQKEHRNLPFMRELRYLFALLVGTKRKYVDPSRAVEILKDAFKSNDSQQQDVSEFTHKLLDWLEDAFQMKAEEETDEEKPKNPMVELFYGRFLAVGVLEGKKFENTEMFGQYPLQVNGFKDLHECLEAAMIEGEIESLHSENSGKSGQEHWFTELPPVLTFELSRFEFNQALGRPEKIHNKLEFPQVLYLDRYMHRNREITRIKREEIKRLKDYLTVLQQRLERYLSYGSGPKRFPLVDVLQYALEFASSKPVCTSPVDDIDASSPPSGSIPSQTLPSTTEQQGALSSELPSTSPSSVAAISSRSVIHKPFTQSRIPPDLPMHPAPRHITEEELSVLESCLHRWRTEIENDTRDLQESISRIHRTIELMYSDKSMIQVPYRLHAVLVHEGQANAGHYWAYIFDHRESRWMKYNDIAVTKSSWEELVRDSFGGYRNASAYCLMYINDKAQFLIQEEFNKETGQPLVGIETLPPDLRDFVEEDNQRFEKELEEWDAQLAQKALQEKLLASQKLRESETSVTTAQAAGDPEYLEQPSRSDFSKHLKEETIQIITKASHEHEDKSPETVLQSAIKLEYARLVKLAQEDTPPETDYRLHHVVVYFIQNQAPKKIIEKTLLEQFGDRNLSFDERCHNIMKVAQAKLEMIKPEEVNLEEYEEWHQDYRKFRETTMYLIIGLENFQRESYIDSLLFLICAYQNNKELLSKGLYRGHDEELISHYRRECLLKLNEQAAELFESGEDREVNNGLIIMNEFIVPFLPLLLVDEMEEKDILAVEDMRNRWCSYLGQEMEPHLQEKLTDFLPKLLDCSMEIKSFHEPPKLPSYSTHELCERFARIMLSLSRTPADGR
Outline: as §1

[4] = biological target: T3, USP28 (UniProt Q96RU2)
T3 sequence (whole entry): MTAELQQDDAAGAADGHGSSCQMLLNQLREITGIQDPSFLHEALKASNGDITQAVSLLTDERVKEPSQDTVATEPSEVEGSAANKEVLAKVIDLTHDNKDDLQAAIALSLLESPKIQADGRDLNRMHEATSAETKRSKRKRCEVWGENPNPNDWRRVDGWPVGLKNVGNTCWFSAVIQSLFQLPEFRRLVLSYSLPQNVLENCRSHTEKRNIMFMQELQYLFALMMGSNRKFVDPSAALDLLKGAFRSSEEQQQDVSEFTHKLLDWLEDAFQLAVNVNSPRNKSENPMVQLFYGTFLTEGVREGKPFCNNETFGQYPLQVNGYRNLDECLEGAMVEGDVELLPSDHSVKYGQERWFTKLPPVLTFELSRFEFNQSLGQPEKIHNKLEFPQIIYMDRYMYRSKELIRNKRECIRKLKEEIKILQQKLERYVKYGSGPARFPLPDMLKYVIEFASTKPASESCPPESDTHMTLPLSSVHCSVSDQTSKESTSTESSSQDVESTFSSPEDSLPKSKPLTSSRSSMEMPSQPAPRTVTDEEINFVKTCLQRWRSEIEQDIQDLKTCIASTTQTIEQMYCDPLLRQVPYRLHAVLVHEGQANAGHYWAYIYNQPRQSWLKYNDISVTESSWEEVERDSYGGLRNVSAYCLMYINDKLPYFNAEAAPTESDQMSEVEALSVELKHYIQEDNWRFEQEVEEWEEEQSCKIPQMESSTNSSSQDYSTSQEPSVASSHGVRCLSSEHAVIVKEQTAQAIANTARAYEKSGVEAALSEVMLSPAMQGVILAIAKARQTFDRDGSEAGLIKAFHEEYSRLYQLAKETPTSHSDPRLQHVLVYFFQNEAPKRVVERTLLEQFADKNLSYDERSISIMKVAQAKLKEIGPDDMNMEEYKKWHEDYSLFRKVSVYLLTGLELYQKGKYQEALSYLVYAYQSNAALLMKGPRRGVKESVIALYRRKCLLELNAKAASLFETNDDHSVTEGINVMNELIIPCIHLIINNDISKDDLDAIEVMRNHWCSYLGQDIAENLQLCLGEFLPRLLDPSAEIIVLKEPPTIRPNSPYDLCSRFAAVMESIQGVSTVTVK
Outline: as §1

## N#Cc1ccc(Cl)cc1NC(=O)CCl
[1]
  log2 ratio of Biotin-Ahx-Ub-VS probe labelling: -0.121
[2]
  log2 ratio of Biotin-Ahx-Ub-VS probe labelling: -0.83
[3]
  log2 ratio of Biotin-Ahx-Ub-VS probe labelling: -0.912
[4]
  log2 ratio of Biotin-Ahx-Ub-VS probe labelling: -1.49 (active)
